According to PubChem BioAssay (EPA / NIEHS):
The source made the active and inactive calls. How the source made its calls: active means hit-call score of the fitted dose curve at least 0.9, where 1 is the maximum; inactive means score below 0.9.

Read-out: Keratin 19 (KRT19), KRT19 (gene 3880)
Test: LTEA_HepaRG_KRT19: Life Technologies and Expression Analysis (LTEA) Assay for Keratin 19 (KRT19) using HepaRG (AID 2283512)
Conditions: mRNA level, 48 h; actives raise or lower the signal
Protocol: LTEA_HepaRG is a cell based, multiplexed-readout assay that uses HepaRG, a human liver cell line, with measurements taken at 48 hours after chemical dosing on a 96-well plate.LTEA_HepaRG_KRT19 is one of 102 assay component(s) measured in the LTEA HepaRG cell culture assay. It is a marker of Cell proliferation, survival, death.Data from the assay component LTEA_HepaRG_KRT19 was analyzed into 1 endpoint. This assay endpoint, LTEA_HepaRG_KRT19, was analyzed with bidirectional fitting relative to DMSO as the negative control and baseline of activity. Using a type of inducible reporter, measures of mRNA induction for gain or loss-of-signal activity can be used to understand regulation of transcription factor activity. To generalize the intended target to other relatable targets, this assay endpoint is annotated to the filaments intended target family, where the subfamily is keratin.
A total of 1060 chemcials from the ToxCast library were tested in eight-point concentration-response experiments. Cell culture and cytotoxicity assays were conducted at Thermo Fisher Scientific's Custom Services facility (Madison, WI). A single lot of human HepaRG cells (Thermo Fisher Scientific, Frederick, MD) was used for the cell culture experiments. 96-well format collagen type I coated plates of human HepaRG cells were prepared using established methods. Briefly, cryopreserved HepaRG cells were thawed, plated at a density of approximately 100,000 cells/well in HepaRG Thaw, Plate, and General Purpose media (HPRG770, Thermo Fisher Scientific), and incubated for 48 hours. 0.5% DMSO was selected as vehicle control to balance the requisite need of DMSO in HepaRG cultures to maintain differentiation (for example, baseline metabolism, proportions of hepatocytes vs. cholangiocytes), while enabling further hepatic receptor pathway activation (for example, PXR and CAR) in response to chemical exposure. 48 hours after plating, the culture medium was replaced with HepaRG Serum-Free Incudtion Media. Cells were exposed to each test chemical in duplicate and maintained in CO2 incubators for another 48 hours. Chemical plates were thawed to room temperature and 200x concentrations of treatment groups were prepared. 8-point conentration-reponse curves were made with the highest exposure at 100 uM, followed by half-log dilutions, all in 0.5% DMSO. Each test plate contained variouse controls, induction positive controls (1mM phenobarbital), cytotoxicity positive controls ([…] aflatoxin B1), vehicle controls (0.5% DMSO), and total lysis controls (0.5% DMSO). Cell morphology images were taken using an Essen IncuCyte FLR automated microscope, with six 96-well plates imaged in about 24 minutes. Images were captured and exported and JPEG files. Spent culture media was transfered to black-well plates for the LDH assay, and remaining media was sorted at -80 C for later use. Cells were treated with RLT buffer and frozen until shipped for gene expression analysis. Total RNA was isolated from the cell suspension in 75 uL of Buffer RLT (Qiagen, Germantown, MD 20874) by Quintiles/Expression Analysis (Durham, NC) using a custom isolation procedure. Total RNA from each plate well was transferred to a preamplification plate. Fluidigm's 96.96 Dynamic ArrayTM (Fluidigm, Amsterdam, the Netherlands) technology was used for gene expression analyses by quantitative reverse transcription polymerase chain reaction (qRT-PCR, performed by Quintiles/Expression Analysis, Durham, NC)89. Standard TaqManTM Assays (Applied Biosystems/ThermoFisher Scientific, Foster City, CA) were used to assess the expression of 93 genes selected based on their selectivity and sensitivity to important hepatic receptors known to be modulated by environmental chemicals; importance in human hepatocyte functionality; and hepatotoxicity. […]

SMILES	outcome	AC50
CC(C1CC1)C(O)(Cn1cncn1)c1ccc(Cl)cc1 (stereo not given)	inactive	
COP(=O)(OC)C(O)C(Cl)(Cl)Cl (stereo not given)	inactive	
Cc1cc(C2CC2)nc(Nc2ccccc2)n1		22.9 µM (active)
CCOP(=O)(NC(C)C)Oc1ccc(SC)c(C)c1 (stereo not given)	inactive	
CC(COc1ccc(Oc2ccccc2)cc1)Oc1ccccn1 (stereo not given)	inactive	
CN(C)[C@@H]1C(=O)C(C(N)=O)=C(O)[C@@]2(O)C(=O)C3=C(O)c4c(O)cccc4[C@@](C)(O)[C@H]3[C@H](O)[C@@H]12	inactive	
C[N+]1(C)CCCCC1	inactive	
FC(F)C(F)(F)OCC(Cn1cncn1)c1ccc(Cl)cc1Cl (stereo not given)	inactive	
CC1(C(=O)Nc2ccc(O)c(Cl)c2Cl)CCCCC1	inactive	
CCCCOC(=O)[C@@H](C)Oc1ccc(Oc2ccc(C#N)cc2F)cc1	inactive	
CCOP(=S)(Oc1cnc(C(C)(C)C)nc1)OC(C)C (stereo not given)	inactive	
Nc1nc(N)nc(NC2CC2)n1	inactive	
COP(=O)(OC)SCn1c(=O)oc2cc(Cl)cnc21	inactive	
C[Si](Cn1cncn1)(c1ccc(F)cc1)c1ccc(F)cc1	inactive	
CCCSP(=O)(OCC)SCCC	inactive	
CSc1nnc(C(C)(C)C)c(=O)n1N	inactive	
C=C(C)[C@H]1Cc2c(ccc3c2O[C@@H]2COc4cc(OC)c(OC)cc4[C@@H]2C3=O)O1		0.654 µM (active)
CCOP(=O)(OCC)Oc1cc(C)nc(C(C)C)n1	inactive	
CCCCOC(=O)c1ccccc1C(=O)O	inactive	
CCOC(=O)COc1cc(-c2nn(C)c(OC(F)F)c2Cl)c(F)cc1Cl	inactive	

SMILES	outcome	AC50
COc1ccc(C(=CC(=O)N2CCOCC2)c2ccc(Cl)cc2)cc1OC	inactive	
Cc1ccn2nc(S(=O)(=O)Nc3c(F)cccc3F)nc2n1	inactive	
COP(=O)(OC)OC(Br)C(Cl)(Cl)Br (stereo not given)	inactive	
CCOP(=S)(OCC)Oc1ccc2c(C)c(Cl)c(=O)oc2c1		29.4 µM (active)
CCCCSP(=O)(SCCCC)SCCCC		1.7 µM (active)
CCCOc1nn(C(=O)NS(=O)(=O)c2ccccc2C(=O)OC)c(=O)n1C	inactive	
COc1cc(OC)nc(Sc2cccc(Cl)c2C(=O)O)n1	inactive	
CCC(=NOC/C=C/Cl)C1=C(O)CC(C2CCOCC2)CC1=O (stereo not given)	inactive	
CCOC(=O)CC(SP(=O)(OC)OC)C(=O)OCC (stereo not given)	inactive	
CC1=NNC(=O)N(/N=C/c2cccnc2)C1	inactive	
S=C1NCCN1	inactive	
C#CC(C)(C)NC(=O)c1cc(Cl)cc(Cl)c1		11.8 µM (active)
CCC(=O)Nc1ccc(Cl)c(Cl)c1		41.4 µM (active)
Cc1nn(-c2cc(NS(C)(=O)=O)c(Cl)cc2Cl)c(=O)n1C(F)F	inactive	
CNc1cnn(-c2cccc(C(F)(F)F)c2)c(=O)c1Cl		14.5 µM (active)
C#CCC1=C(C)C(OC(=O)C2C(C=C(C)C)C2(C)C)CC1=O (stereo not given)	inactive	
CNC(=O)ON=C(C)SC	inactive	
CNC(=O)ON=C(SC)C(=O)N(C)C	inactive	
O=[N+]([O-])c1cc(C(F)(F)F)c(Cl)c([N+](=O)[O-])c1Nc1ncc(C(F)(F)F)cc1Cl		26.2 µM (active)
CCOP(=O)(SC(C)CC)N1CCSC1=O (stereo not given)	inactive	
